The campaign covered roughly 320,000 compounds. About 2,100 (0.66%) were called active. Roughly 53% stayed inconclusive and do not appear here. This is one part of a sample in which actives are shown more often than they occur. The call rests on the fitted dose curve; in most records, active means well fitted inhibition curve with a large enough effect in the signal ratio, with a control signal flat (not every such curve was filed as active); inconclusive means small, poorly fitted or top-dose-only effect, or effect the other way, or a change in a side signal; inactive means flat fitted curve, though single readings scatter; the % refers to the signal ratio.
Potency means the concentration at half of the fitted maximal effect.

This assay in a line: qHTS Assay for Lipid Storage Modulators in Drosophila S3 Cells.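 On cell number change: cells counted by Cell Tracker Red CMTPX staining in the red channel.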 On lipid storage change, negative = inhibition: on the % scale 0 is the no-effect control and ±100 the full control effect. The conditions noted are these: BODIPY lipid droplet fluorescence, 18-24 h, cells fed with added oleic acid; cell number change: measured here: cell count max response; series mostly up to 46.1 µM; lipid storage change, negative = inhibition: at the top concentration. An outline of the steps: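 Laser-scanning cytometry quantifies lipid droplet accumulation (500–530 nm total intensity; droplet/cell object ratio) in oleic acid-fed (400 uM added) Drosophila S3 cells treated with a concentration series. 20 uM Triacsin C defined 100% inhibition.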
Take `CCOc1ccc(NC(=O)Nc2ccc(NC(C)=O)cc2)cc1`: the outcome was inactive and the cell number change was 11%.

As for `CC(C)CNC(=O)CC1Nc2ccccc2NC1=O` (configuration not stated), the Potency is 10.3 µM (active) and the cell number change was -19.4%.

Regarding `O=C(Nc1cccc(O)c1)c1ccccc1`, the compound was called inactive. In the case of `C=CCOC(=O)C1=C(C)NC(=O)NC1c1cc2c(cc1Br)OCO2` (configuration not stated), the “lipid storage change, negative = inhibition” value is -3.77% (inactive) and the cell number change was -17.1%. With `Cc1c(C(=O)NCc2ccc(F)cc2)oc2ccc(S(=O)(=O)N3CCOCC3)cc12`, the result was inactive and the cell number change stood at -3.6%.

With `O=C(COC(=O)Cc1ccc(Br)cc1)NC1CCCCCC1`, the compound was called inactive and the cell number change came out at -16.9%. In the case of `COc1ccc(CNC(=O)c2noc(C(C)C)c2[N+](=O)[O-])cc1`, the “lipid storage change, negative = inhibition” value is -2.76% (inactive) and the cell number change was 2.44%.

On to `CCOc1cc(/C=N\NC(=O)OC)ccc1OC(=O)c1ccco1`, for which the “lipid storage change, negative = inhibition” value is 5.55% (inactive) and the cell number change is 10.8%. Consider `COCCCNC(=O)c1c(N)n(/N=C/c2ccccn2)c2nc3ccccc3nc12`, for which the Potency was 7.31 µM (active).

Turning to `COc1ccc2c(c1)c(CC(=O)O)c(C)n2C(=O)c1ccc(Cl)cc1`, the result was inactive and the cell number change worked out at 3.94%. Consider `O=C1c2ccccc2NC(c2cccc([N+](=O)[O-])c2)N1O` (configuration not stated), for which the “lipid storage change, negative = inhibition” value is -0.341% (inactive) and the cell number change was 5.94%. As to `O=C(COC(=O)c1ccccn1)Nc1cccc(Cl)c1Cl`, the “lipid storage change, negative = inhibition” value is 10.9% (inactive) and the cell number change came out at -0.814%. In the case of `COc1ccc(NS(=O)(=O)c2ccc(NC(C)=O)cc2)c(OC)c1`, the “lipid storage change, negative = inhibition” value was 5.93% (inactive) and the cell number change was 0.633%. On the same counts, the results for `COC(=O)C(C(=O)OC)C(C[N+](=O)[O-])c1ccc(OC)cc1` (configuration not stated) are -0.0854% (inactive) and -3.46%. In the case of `CCOC(=O)C1CCCN(C(=O)c2ccc3nc(-c4ccc(OC)c(OC)c4)c(-c4ccc(OC)c(OC)c4)nc3c2)C1` (configuration not stated), the Potency was 4.11 µM (active) and the cell number change was found to be -26.9%.

`Cc1ccc(OCCCC(=O)Nc2ccc(N3CCOCC3)cc2)c(C)c1`: the outcome was inactive. As for `Cc1cc(F)c(F)c(C(=O)N2C(C)CCCC2C)c1Cl` (configuration not stated), the “lipid storage change, negative = inhibition” value is -11.4% (inactive) and the cell number change is 0.056%. As to `CN(Cc1c(C(=O)N/N=C/c2ccccc2)nnn1-c1nonc1N)c1ccccc1`, the Potency is 4.61 µM (active) and the cell number change is -11.2%. Take `Cc1cccc(N(C)S(=O)(=O)c2ccc3[nH]c(=O)c(=O)[nH]c3c2)c1`: the “lipid storage change, negative = inhibition” value was -8.22% (inactive) and the cell number change is -11.4%. `O=C(CN1C(=O)NC(Cc2ccccc2)C1=O)Nc1ccccc1` (configuration not stated): the compound was called inactive. `O=[N+]([O-])c1cccc(S(=O)(=O)NCc2ccncc2)c1`: the Potency was 10.3 µM (active) and the cell number change was found to be -3.97%. With `CCN(CC(=O)Nc1ccc(NC(C)=O)cc1)C(=O)CSc1ncnc2sc(C)c(C)c12`, the “lipid storage change, negative = inhibition” value is 4.57% (inactive).

As to `C=CCOc1c(CNC2CCCC2)cc(Cl)cc1OC`, the compound was called inactive and the cell number change was found to be 36.7%.

On to `Cc1ccc(C(=O)Nc2ccc(C(=O)N3CCCCC3)cc2)o1`, for which the “lipid storage change, negative = inhibition” value is 19.2% (inactive).

As for `COc1ccc(Cl)cc1NC(=O)NCC1CCN(Cc2cc(C)ccc2C)CC1`, the “lipid storage change, negative = inhibition” value is -4.05% (inactive) and the cell number change was determined as -15.2%. On to `OC1(c2ccccc2)CCN(Cc2ccccc2)C2CCCCC21` (configuration not stated), for which the compound was called inactive and the cell number change is -0.282%.

For the compound `CCOC(=O)C1(Cc2cccc(Cl)c2)CCCN(C(=O)c2cc(CC)on2)C1` (configuration not stated), the Potency is 2.31 µM (active) and the cell number change is -22.9%.

For the compound `Cc1cc(=O)oc(C)c1C(=O)N1CCN(c2ccc(F)cc2)CC1`, the Potency was 23.1 µM (active) and the cell number change came to -3.9%. Consider `COc1ccc(C(=O)NCCCCCC(=O)O)cc1OC`, for which the Potency is 9.2 µM (active) and the cell number change is -16%. With `O=C1CCCN1S(=O)(=O)c1ccccc1`, the “lipid storage change, negative = inhibition” value is -16.7% (inactive) and the cell number change is -14.6%. In the case of `COC(=O)[C@@H](NC(=O)Nc1ccc(OC)cc1)C(C)C`, the compound was classed as inactive and the cell number change stood at -11.6%. The like results for `Cc1ccc(NC(=O)CCC(=O)NNS(=O)(=O)c2ccc(Cl)cc2)cc1C` were, in that order, “inactive” and -13.3%. For `CN(C)c1nc(N(C)C)nc(N2CCCCC2)n1`, the “lipid storage change, negative = inhibition” value is 21% (inactive) and the cell number change turned out to be 10.3%. On the same counts, the results for `N#Cc1cncc(-c2ccc3c(c2)OCCOCCOCCOCCOCCO3)n1` are 9.67% (inactive) and 3.78%. As for `O=C1C(=O)N(CCCN2CCOCC2)C(c2ccc(F)cc2)/C1=C(\O)c1ccc2c(c1)OCCO2` (configuration not stated), the compound was called inactive and the cell number change came to -2.36%.

With `Cc1ccc(NC(=O)Cn2c(O)c(N=NC(N)=O)c3ccccc32)cc1`, the “lipid storage change, negative = inhibition” value is -14.8% (inactive) and the cell number change is -8.5%.

With `Cc1[nH]c(=S)c(C#N)c(-c2ccccc2)c1C(=O)Nc1ccccc1`, the Potency is 7.31 µM (active) and the cell number change came out at -24.7%.

For `CCOC(=O)C1CCN(C(=O)c2ccc(Oc3cc(Cl)cc(Cl)c3)o2)CC1`, the call was inactive and the cell number change was 4.65%. Turning to `CCCn1c(=O)c2sccc2n2c(CCCC(=O)NC3CCN(Cc4ccccc4)CC3)nnc12`, the call was inactive and the cell number change was 6.65%.

As for `O=C(CN1C(=O)/C(=C\c2cccc(Cl)c2)Oc2ccccc21)N1CCN(c2ccccn2)CC1`, the “lipid storage change, negative = inhibition” value is 21.7% (inactive). For `CN(CCNC(=O)c1cn(C)c2ccc(S(=O)(=O)N3CCCC3)cc2c1=O)CCc1ccccc1`, the outcome was inactive.

Turning to `Cc1cc(C(F)(F)F)nn1CC(=O)NCc1cccs1`, the “lipid storage change, negative = inhibition” value was 20.9% (inactive) and the cell number change turned out to be 3.66%.

Turning to `COc1ccc(Cn2c(CCC(=O)N3CCN(c4ccccn4)CC3)nc3ncccc3c2=O)cc1`, the “lipid storage change, negative = inhibition” value is 7.18% (inactive) and the cell number change came to -8.69%.

For `CC1Cc2cc(/C(O)=C3/C(=O)C(=O)N(CC4CCCO4)C3c3ccco3)ccc2O1` (configuration not stated), the “lipid storage change, negative = inhibition” value was 8.54% (inactive) and the cell number change was 9.06%. Regarding `COc1ccc(CCNC(=O)CN(C)S(=O)(=O)c2cccc3nsnc23)cc1OC`, the “lipid storage change, negative = inhibition” value is 1.44% (inactive) and the cell number change was 0.234%. As to `CN(Cc1c(F)cccc1Cl)C(=O)c1cc2ccccc2o1`, the “lipid storage change, negative = inhibition” value is 4.71% (inactive). For `N=C1/C(=C\c2ccc(-c3cccc(Cl)c3)o2)C(=O)N=C2SC=C(c3ccccc3)N12`, the “lipid storage change, negative = inhibition” value was 4.02% (inactive) and the cell number change is -13.8%. On the same counts, the results for `COC(=O)c1c(NC(=O)c2ccco2)sc(C(=O)N2CCCC2)c1C` are 19.5% (inactive) and -26.3%.

Source of the values: PubChem BioAssay AID2685 (National Center for Advancing Translational Sciences (NCATS), 2010).
